In PubChem BioAssay AID504332 (National Center for Advancing Translational Sciences (NCATS), 2011):
In all, about 350,000 compounds went through this assay and about 31,000 (8.9%) were called active. Not shown: some 15% with an inconclusive outcome. The call rests on the fitted dose curve; in most records, active means well fitted inhibition curve with a large enough effect; inconclusive means small, poorly fitted or top-dose-only effect; inactive means no such curve, though single readings can be large or run the other way. The entries come from a sample that favours actives as a whole. Entries that show only a call come without a potency.

The molecules below were run against Histone-lysine N-methyltransferase EHMT2 (Homo sapiens) (UniProt Q96KQ7) (assay: qHTS Assay for Inhibitors of Histone Lysine Methyltransferase G9a). Conditions: G9a H3K9 monomethylation, AlphaScreen, 2 h; series mostly up to 59 µM.
Chain of Histone-lysine N-methyltransferase EHMT2 (Homo sapiens) (Q96KQ7 913-1193 limits assumed): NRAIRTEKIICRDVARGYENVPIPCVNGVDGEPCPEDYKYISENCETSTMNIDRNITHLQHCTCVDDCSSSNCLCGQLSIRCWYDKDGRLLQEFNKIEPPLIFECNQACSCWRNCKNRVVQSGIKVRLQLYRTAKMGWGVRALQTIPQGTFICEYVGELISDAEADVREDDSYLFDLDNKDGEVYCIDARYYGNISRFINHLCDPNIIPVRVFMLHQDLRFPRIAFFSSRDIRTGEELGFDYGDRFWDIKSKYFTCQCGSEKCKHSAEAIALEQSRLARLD
Description: Methylated lysines, on the N-terminal tails of histone proteins serve as epigenetic markers to recruit factors that can then modify local chromatin structure to lead to functional consequences. G9a and other members of the SUV39 family of the SET domain-containing superfamily of histone lysine methyltransferases (HMT) have been identified to specifically methylate Lys9 of histone H3 (H3K9). G9a catalyzes the mono- and di-methylation of H3K9 in mammalian euchromatic regions, where the resulting H3K9me2 is indicative of transcriptional repression. […] The inhibition of G9a will result in transcriptional activation and work synergistically with DNA methyltransferase and histone deacetylase inhibitors, to kill cancer cells. This qHTS assay for identification of G9a inhibitors is a chemiluminescence based AlphaScreen (PerkinElmer). Methylation of biotinylated-histone peptide is measured through specific antibody-based detection, in conjunction with streptavidin-coated donor and anti-IgG antibody-coated acceptor beads. The method is particularly well suited for detection of inhibitors acting by the desired histone peptide competitive mechanism and is applicable to testing other HMTs. Although AlphaScreen has significant advantages with its utility in a variety of epigenetic target assays, the primary screening data provided in this deposition should be used with caution due to the prevalence of screening artifacts. An AlphaScreen counterscreen is highly recommended to be run against any putative actives to eliminate non specific artifacts. Alternatively, one can use other AlphaScreen assays in PubChem to filter out promiscuous hits. Quinn et al. A chemiluminescence-based method for identification of histone lysine methyltransferase inhibitors. Mol Biosyst 6(5): 782-8. 2010. PMID: 20567762 [2] Baell,Holloway. New substructure filters for removal of pan assay interference compounds (PAINS) from screening libraries and for their exclusion in bioassays. J Med Chem. 53(7):2719-40. 2010. PMID: 20131845 NIH Molecular Libraries Probe Production Network [MLPCN] NIH Chemical Genomics Center [NCGC] Structural Genomics Consortium (SGC) NIH Grant: 5U54 MH084681-02
To each well of a 1,536w plate, 2ul of HMT enzyme (final 20nM) were added, using a nanoliter dispenser. The G9a- and GLP-inhibitor BIX-01294 (CID: 25150857) are used as an intraplate control, with a 16-point titration in duplicate. A Kalypsys pin-tool transferred 23nl of library compound solution in DMSO to each well. Following a 15 min incubation of enzyme with compounds at room temperature, 1ul mixture of b-H3K9 peptide substrate (final 500nM) and SAM cofactor (final 20uM) were added. Reactions were allowed to proceed at room temperature for 2 hours. Methylated b-H3K9 peptide product was detected with 0.5 ug/mL rabbit polyclonal anti-monomethyl histone H3K9 antibody (Abcam Inc., Cambridge, MA) and 20 ug/mL each streptavidin-coated donor and anti-rabbit IgG acceptor AlphaScreen beads. Antibody and beads were added in a 1ul dispense, for a final volume of 4ul, and plates were incubated, protected from the light, for 10 min at room temperature. Microplates were then read on an EnVision multilabel plate reader using the 1,536 plate HTS AlphaScreen aperture (excitation time 80 ms, measurement time 240 ms).
Further: nearly all actives have a fitted effect of over 75% in size.
Potency means the concentration at half of the fitted maximal effect.

SMILES | Potency | activity, negative = inhibition
C=C1CCC(N(O)c2cc(C)on2)C(=C)CCC2C1CC2(C)C (centres undefined) | – | -0.801% [at 0.501 µM] (inactive)
CC(=O)Nc1cc(C(=O)NCc2ccc(F)cc2Cl)ccc1Sc1ccc(Cl)cc1 | inactive | –
COC(=O)c1ccc(NC(=O)c2cc(S(=O)(=O)N3CCC(C)CC3)cn2C)cc1 | inactive | –
COc1ccc(S(=O)(=O)NCc2cccn2Cc2cccc(C)c2)cc1Cl | inactive | –
Cc1ccc(NC(=S)N(CCCN2CCC(C)CC2)Cc2ccco2)cc1 | inactive | –
COc1ccc(S(=O)(=O)c2c(Nc3ccc(C)cc3)sc(C(=O)c3ccc(C)cc3)c2N)cc1 | inactive | –
Cc1c(C(=O)N(C)C)sc2c1c(=O)n(-c1ccc(F)cc1)c(=O)n2CC(=O)N(C)c1ccccc1 | inactive | –
CCC(=C/c1sc2ccc3ccccc3c2[n+]1C)/C=C1\Sc2ccc3ccccc3c2N1C | 3.16 µM (active) | –
COc1ccccc1C(=O)NC(CCSC)C(=O)N1CCN(C(C)=O)CC1 (centres undefined) | – | 8.08% [at 12.7 µM] (inactive)
CCC1=Nc2cc(C(=O)NCC(C)c3ccccc3)ccc2Sc2ccc(C)cc21 (centres undefined) | inactive | –
CC(=O)Oc1ccc(N(C(C)=O)S(=O)(=O)c2ccc3ccccc3c2)cc1Br | inactive | –
COc1ccc(S(=O)(=O)N2CCOCC2)cc1NC(=O)COc1ccccc1 | 12.6 µM (active) | –
COc1ccc(S(=O)(=O)Nc2cc(C)on2)cc1NC(C)=O | – | 2.19% [at 12.7 µM] (inactive)
COc1cc(C(c2c(NC(=O)c3ccco3)sc(C)c2C)N2CCOCC2)cc(OC)c1OC (centres undefined) | 50.1 µM (active) | –
COc1ccc(NC(=O)C(=O)NCc2ccco2)cc1 | inactive | –
O=[N+]([O-])c1ccc(N2CCN(S(=O)(=O)c3ccc4ccccc4c3)CC2)cc1NCc1ccco1 | inactive | –
COc1ccccc1CNS(=O)(=O)CC12CCC(CC1=O)C2(C)C (centres undefined) | inactive | –
Cc1ccc(C)c(NC(=O)CSC2=Nc3ccccc3N=C(c3ccc(F)cc3)C2)c1 | inactive | –
CCOC(=O)c1c(NC(=S)NC(=O)c2ccco2)sc2c1CCCC2 | inactive | –
CC(C)c1ccc(C2C(C#N)=C(N)Oc3c2oc(CO)cc3=O)cc1 (centres undefined) | inactive | –
CC1=C(C(=O)OCc2ccccc2)C(c2ccco2)n2ncnc2N1 (centres undefined) | – | -34% [at 102 µM] (inactive)
O=C(Nc1cccc([N+](=O)[O-])c1)Nn1cnnc1 | inactive | –
N#C/C(=C\c1cccc(F)c1)c1nc(-c2cc3c(ccc4ccccc43)oc2=O)cs1 | inactive | –
CN(C)c1ccc(/C=N\S(=O)(=O)c2ccccc2)cc1 | inactive | –
COc1ccccc1NC(=O)CSc1nnc(C)n1CC1CCCO1 (centres undefined) | inactive | –

SMILES | Potency | activity, negative = inhibition
COc1ccc(/C(C)=N\NC(=O)c2ccc(-c3ccccc3)cc2)c(F)c1 | inactive | –
Cc1ccc(/C=N/NC(=O)CN2CCN(Cc3ccccc3)CC2)s1 | inactive | –
COc1cccc(-c2cc(C(=O)N/N=C/c3ccc(OC)c(COC(C)=O)c3)c3ccccc3n2)c1 | inactive | –
CCc1ccc(C2CC(=O)c3c([nH]c(C(=O)OCc4ccc(C)cc4)c3C)C2)cc1 (centres undefined) | inactive | –
CCN(CC)C(=O)c1sc2nc(-c3ccccc3)ccc2c1N | 17.8 µM (active) | –
O=C(COC(=O)CCCN1C(=O)c2cccc3cccc(c23)C1=O)NC1CCS(=O)(=O)C1 (centres undefined) | inactive | –
Cn1c(N)cc(-c2ccc(F)cc2)c(C#N)c1=O | inactive | –
COc1ccc(OC)c(-c2csc(-c3c(N)c(C(=O)c4ccccc4)n4ccccc34)n2)c1 | inactive | –
CCOc1ccc(N2CC(C(=O)NCCN3C(=O)S/C(=C\c4cccnc4)C3=O)CC2=O)cc1 (centres undefined) | 39.8 µM (active) | –
NC(=O)c1sc(-c2ccsc2)cc1N | 14.1 µM (active) | –
CCn1c(=O)c2cc(C(=O)NCCc3ccc(Cl)cc3)sc2c2ccccc21 | inactive | –
CNc1ccc(SC#N)cc1 | 44.7 µM (active) | –
Cc1nn(CC(=O)N/N=C/c2ccc(F)cc2)c(C)c1[N+](=O)[O-] | inactive | –
CN(CC(=O)Nc1cccc(F)c1)C(=O)C1CC(=O)N(CCc2ccccc2)C1 (centres undefined) | – | -1.48% [at 102 µM] (inactive)
CCOc1cc(N2CCOCC2)c(OCC)cc1NC(=O)c1ccc(C)s1 | 44.7 µM (active) | –
O=C(NNC(=O)c1cc(-c2ccccc2Cl)nc2ccccc12)c1csc(N2CCOCC2)n1 | – | 10% [at 2.33 µM] (inactive)
O=C(NCC(c1ccc2c(c1)OCO2)N1CCN(c2ccccc2)CC1)C(=O)Nc1ccccc1F (centres undefined) | inactive | –
O=C(Nc1ccc(F)cc1F)c1ccc2c(=O)n3c(nc2c1)CCCCC3 | inactive | –
CCCCC(CC)CNC(=O)CCCCn1c(=O)[nH]c2ccsc2c1=O (centres undefined) | inactive | –
CCOC(=O)c1oc2c(CN3CCN(CCO)CC3)c(O)c(CC)cc2c(=O)c1-c1nc2ccccc2s1 | 17.8 µM (active) | –
CC(=O)NC(=S)NNC(=O)c1ccc(Br)cc1 | 8.91 µM (active) | –
COc1ccc(C(=O)Nc2ccc(CN3CCOCC3)cc2)cc1 | – | 39.7% [at 12.7 µM] (inactive)
CSc1ccccc1N1CCN(CCCCCC(=O)NC2CCCc3ccccc32)CC1 (centres undefined) | 21.2 µM (active) | –
O=C(NCCCc1ccccc1)c1cc(COc2c(F)cccc2F)on1 | inactive | –
CCOc1cc(/C=N/O)ccc1OCc1ccccc1F | inactive | –

SMILES | Potency | activity, negative = inhibition
COc1cc(-c2nn3c(-c4cccc(C)c4)nnc3s2)cc(OC)c1OC | – | -23.6% [at 12.7 µM] (inactive)
O=C(O)CC/C(=C\c1cc2c(cc1Br)OCO2)c1nc2ccccc2s1 | 35.5 µM (active) | –
Cc1ccc(NC(=O)CCN2C(=O)c3ccccc3C2=O)cc1C | inactive | –
Oc1ccc(-n2nnnc2SCc2c(F)cccc2Cl)cc1 | inactive | –
Cc1cccc[n+]1CC(=O)c1ccccc1 | inactive | –
COc1ccc(NC(=O)c2c(C)oc3c2CCCC3)cc1 | – | -13.4% [at 102 µM] (inactive)
O=C(NN1C(=O)C2C3C=CC(C4CC34)C2C1=O)c1ccc(Cl)cc1 (centres undefined) | inactive | –
Cc1ccc(CCNC(=O)C2CCN(c3nnc(-n4cccc4CNc4ccc(C)cc4)s3)CC2)cc1 | inactive | –
COc1ccc(NC(=O)C(C)N2c3cccc4cccc(c34)S2(=O)=O)c(OC)c1 (centres undefined) | – | 4.35% [at 102 µM] (inactive)
CN(CCO)S(=O)(=O)c1ccc2c(c1)C(=O)c1cc(S(=O)(=O)N(C)CCO)ccc1-2 | – | 6.15% [at 0.501 µM] (inactive)
CN1C(=O)C(CC(=O)Nc2ccccc2)S/C1=N/c1nccs1 (centres undefined) | inactive | –
COc1cc2nc(SCc3ccc(F)cc3)n3nc(CCn4c(C)nc5ccccc54)nc3c2cc1OC | inactive | –
COc1ccc(CS(=O)/C(Cl)=C(/Cl)C(=O)Nc2ccc(OC)nc2)cc1 (centres undefined) | 11.2 µM (active) | –
O=C1N(Cc2ccccc2)c2ccc(Cl)cc2C1(O)c1c[nH]c2ccccc12 (centres undefined) | inactive | –
Cc1ccc2c(c1)c1ncn(Cc3ccc(F)cc3)c(=O)c1n2C | inactive | –
CC(=O)OCCN(CCCn1c(-c2ccncc2)nc2ccccc21)c1nc(-c2ccc(C)cc2)cs1 | 56.2 µM (active) | –
O=C(CSc1nnc(-c2ccc(NS(=O)(=O)c3ccccc3)cc2)o1)NCC1CCCO1 (centres undefined) | inactive | –
CCN1CCN(c2nc(Nc3cc(OC)ccc3OC)nc(Nc3cc(OC)ccc3OC)n2)CC1 | inactive | –
CC(=O)OC(COc1ccc(F)cc1)Cn1cnc2ccccc21 (centres undefined) | – | 5.88% [at 102 µM] (inactive)
Cc1cccn2c(=O)c(C(=O)NC(C)c3ccccc3)cnc12 (centres undefined) | inactive | –
Fc1ccc(COc2ccc(-c3nnco3)cc2)cc1 | – | 14.6% [at 102 µM] (inactive)
COc1ccc(S(=O)(=O)Nc2c(C)n(C)n(-c3ccccc3)c2=O)cc1 | inactive | –
CC(CCc1ccccc1)NC(=O)COC(=O)c1ccc(F)cc1 (centres undefined) | inactive | –
Cc1cccc(NC(=S)Nc2ccc(Br)cc2)c1 | inactive | –
CC1CCCC(NC(=O)CSc2nccn2C)C1C (centres undefined) | 15.8 µM (active) | –

SMILES | Potency | activity, negative = inhibition
Cn1nnnc1SCCCNCc1cccc(OCc2ccc(Cl)cc2)c1 | inactive | –
COc1cc(C(=O)NNC(=O)CN2C(=O)NC3(CCCC3)C2=O)cc(OC)c1OC | inactive | –
CCOc1ccccc1NC(=O)Cn1c2ncccc2c(=O)n1-c1ccc(C)c(C)c1 | inactive | –
CCN(CC)S(=O)(=O)c1ccc(C)c(NC(=O)COc2ccc(Br)cc2Cl)c1 | inactive | –
COc1cccc(CNc2nccn(-c3ccc(OC)c(OC)c3)c2=O)c1 | inactive | –
Cc1cccc(NC(=O)c2cccc(C(=O)Nc3cccc(C)c3C)n2)c1C | 50.1 µM (active) | –
CCOC(=O)c1nnn(CC(=O)NC(=O)Nc2ccccc2F)c1C(=O)OCC | inactive | –
CCCCN=C1C([N+](=O)[O-])=CC=C2C1=NC1(CCCCC1)N2O | 11.2 µM (active) | –
Nc1ccc(Nc2ccccc2)cc1 | 4.47 µM (active) | –
CCc1ccc(NC(=O)Cn2nnc(C(=O)NCc3ccc(OC)cc3)c2N)cc1 | inactive | –
Cn1cc(S(=O)(=O)N2CCCCCC2)cc1C(=O)N1CCN(c2ccc(F)cc2)CC1 | inactive | –
COc1cc(OC)nc(N/N=C(\c2ccccc2)c2ccncc2)n1 | 12.6 µM (active) | –
Cc1ccc2c(CN3CCN(S(=O)(=O)c4ccccc4C(F)(F)F)CC3)cc(=O)oc2c1 | – | -13.1% [at 12.7 µM] (inactive)
CC(C)C(c1nnnn1C1CCCCC1)N1CCN(C(=O)c2ccco2)CC1 (centres undefined) | inactive | –
COc1ccc(-n2cnc3cc(C(=O)NC4CCCC4)ccc32)cc1 | inactive | –
O=C1C(=O)N(CCN2CCOCC2)C(c2ccccn2)/C1=C(/O)c1ccc(Cl)cc1 (centres undefined) | 7.94 µM (active) | –
C#CCOCCOCCOCCNc1nc(N2CCN(C(=O)[C@H](C(C)C)n3cc(CCO)nn3)CC2)nc(N2CCN(C(=O)[C@H](C(C)C)n3cc(CCO)nn3)CC2)n1 | 44.7 µM (active) | –
O=C(NCCCN1CCCC1=O)c1cccc(S(=O)(=O)NCc2ccccc2)c1 | inactive | –
Cc1ccc(C)c(NC(CC(=O)c2ccccc2)C(=O)OCC(=O)c2cccs2)c1 (centres undefined) | 28.2 µM (active) | –
O=C(Nc1cc(Cl)cc(Cl)c1)C(NCCCO)c1ccccc1 (centres undefined) | inactive | –
Cc1ccc(S(=O)(=O)N2CCCCC2)cc1C(=O)N(C)CC(=O)Nc1cccc(F)c1 | inactive | –
O=C1c2cccc3cc(Br)cc(c23)C(=O)N1Nc1ccccc1 | inactive | –
CC(=O)NC(Cc1c[nH]c2ccccc12)C(=O)NCCc1ccccc1 (centres undefined) | – | 23.4% [at 102 µM] (inactive)
COc1ccc([N+](=O)[O-])cc1NC(=O)C(C)OC(=O)C1c2ccccc2Oc2ccccc21 (centres undefined) | inactive | –
